IDH1 R132H inh: qHTS for Inhibitors of mutant isocitrate dehydrogenase 1 (IDH1): qHTS; 390,000 compounds, 0.093% hits; Potency, µM (top dose mostly 76.6 µM), most hits filed as inhibitors; IDH1-R132H enzyme, NADPH consumption, diaphorase/resazurin fluorescence; note: nearly all actives have a fitted effect of over 65% in size
Target sequence (O75874 whole entry R132H, stated change not applied): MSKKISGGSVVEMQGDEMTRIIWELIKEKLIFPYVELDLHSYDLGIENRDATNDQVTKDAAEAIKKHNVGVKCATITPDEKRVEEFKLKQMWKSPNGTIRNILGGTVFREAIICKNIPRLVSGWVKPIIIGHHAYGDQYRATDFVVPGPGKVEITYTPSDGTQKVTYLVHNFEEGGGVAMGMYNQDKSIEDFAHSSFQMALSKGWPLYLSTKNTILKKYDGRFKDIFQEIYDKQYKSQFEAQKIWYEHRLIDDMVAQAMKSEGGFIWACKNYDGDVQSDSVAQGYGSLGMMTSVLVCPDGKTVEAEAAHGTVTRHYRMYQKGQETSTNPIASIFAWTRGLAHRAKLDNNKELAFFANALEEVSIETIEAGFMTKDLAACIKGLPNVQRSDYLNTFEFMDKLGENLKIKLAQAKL
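IDH1-R132H (0.5 ug/mL dispensed) in pH 7.5 Tris buffer was preincubated 30 min with compound, then given a substrate mix of 0.016 mM NADPH and 2 mM alpha-KG for 80 min at room temperature; remaining NADPH was read by diaphorase/resazurin fluorescence.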
Nrf2 activator: qHTS of Nrf2 Activators | AREc32 ARE-luciferase reporter (MCF7-derived line), luminescence, 24 h | 410,000 compounds, 0.31% hits | Potency, µM (titrated, usually from 46.1 µM), most hits filed as activators; note: nearly all actives have a fitted effect of over 65% in size
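AREc32 cells carrying an ARE-driven firefly luciferase reporter were seeded at 1000 cells/well in OPTI-MEM with 5% FBS, then exposed to compound for 24 hr at 37 deg C. Luminescence was read with Steady-Glo after 30 min at RT.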
Nrf2 inh: Nrf2 qHTS screen for inhibitors. A549 ARE-Fluc reporter, luciferase luminescence, 18-24 h. Potency, µM (series often up to 46 µM), most hits filed as inhibitors. 360,000 compounds, 2.1% hits; note: nearly all actives have a fitted effect of over 60% in size
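Concentration-response testing used A549 ARE_Fluc cells at 5000 cells/well. Following an 18-24 h compound incubation, viability was read by fluorescence (Ex 405/Em 525) and luciferase output by luminescence.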
ELG1 DNA repair: qHTS screen for small molecules that inhibit ELG1-dependent DNA repair in human embryonic kidney (HEK293T) cells expressing luciferase-tagged ELG1. HEK293T ELG1-luciferase reporter, luminescence, 16 h; DNA damage induced by 5-fluorouridine. Potency, µM (top dose mostly 46.1 µM), actives largely listed as inhibitors. 330,000 compounds, 2.3% hits; note: nearly all actives have a fitted effect of over 55% in size
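Step one: seed 2,000 cells per well. Step two: pin-transfer compound or DMSO alongside 5-fluorouridine. Step three: incubate 16 hr, 37 °C, 5% CO2. Step four: add ONE-Glo, wait 30 min, read luminescence.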
A549 viability: Nrf2 qHTS screen for inhibitors: counterscreen for cytotoxicity | A549 ARE-Fluc cells, CellTiter-Fluor viability, 18-24 h | Potency, µM (series often up to 46 µM), most hits filed as inhibitors | 390,000 compounds, 0.16% hits | AID 504648, 2011
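A549 ARE-Fluc cells in 5% FBS OPTI-MEM, 5000 cells/well, rested 2 h then exposed to compounds in concentration-response for 18-24 h at 37 °C. Viability by CellTiter-Fluor fluorescence (Ex 405/Em 525) after 30 min; luciferase luminescence (BugLite, 15 min, RT) read afterwards.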
IDH1 autofl: qHTS for Inhibitors of mutant isocitrate dehydrogenase 1 (IDH1): Cherrypicks Autofluorescence Interference. shares compounds with IDH1 R132H inh. Resorufin detection reagent fluorescence interference, cell-free. inhibition of signal, % at 51.2 µM. 750 tested, under 10 active
IDH1 WT: qHTS for Inhibitors of mutant isocitrate dehydrogenase 1 (IDH1): Cherrypicks in WT IDH1; shares compounds with IDH1 R132H inh; WT IDH1 enzyme, NADPH diaphorase/resazurin fluorescence; Potency, µM (series often up to 115 µM), hits mostly inhibitors; 750 compounds, 9% hits; AID 623995, 2012; note: nearly all actives have a fitted effect of over 55% in size
Target sequence (O75874 whole entry, looked up): as the sequence (O75874 whole entry R132H, stated change not applied) above, with H132R counted along it
mIDH1 confirm: qHTS for Inhibitors of mutant isocitrate dehydrogenase 1 (IDH1): Confirmation of Cherrypicks | shares compounds with IDH1 R132H inh | IDH1 R132H enzyme, NADPH diaphorase/resazurin fluorescence | Potency, µM (doses to about 76.6 µM), hits mostly inhibitors | 750 compounds, 83% hits | AID 624002, 2012; note: nearly all actives have a fitted effect of over 50% in size
Numbers stand for hits; [ ] = remark or other dose. Most compounds without a hit are left out; they make up all but 3.8% or so of the library. Calls come from the whole dose curve; as a rule, active = well fitted curve in the direction sought with a large enough effect; inconclusive = small, poorly fitted or top-dose-only effect, or another doubt; inactive = no such curve, though single readings can be large; an effect the other way counts as inactive or inconclusive.

Screening CN(C1=C(N2CCCCC2)C(=O)c2ccccc2C1=O)c1ccccc1 returned IDH1 R132H inh inconclusive, Nrf2 activator inactive, Nrf2 inh inactive, ELG1 DNA repair inactive, A549 viability inactive, IDH1 autofl inactive, IDH1 WT inactive and mIDH1 confirm inconclusive.
For C[C@@H]1C[C@H]2[C@@H]3CCC4=CC(=O)C=C[C@]4(C)[C@@]3(Cl)[C@@H](O)C[C@]2(C)[C@@]1(OC(=O)c1ccco1)C(=O)CCl the results were IDH1 R132H inh 35.5µM, Nrf2 activator inactive, Nrf2 inh inconclusive, ELG1 DNA repair inactive, A549 viability inactive, IDH1 autofl inactive, IDH1 WT inactive and mIDH1 confirm 8.91µM.
For CCOC(=O)c1sc2nc(CC(=O)OC)nc(NCCN(CC)CC)c2c1C the results were IDH1 R132H inh inactive, Nrf2 activator inactive, Nrf2 inh inactive, ELG1 DNA repair inactive and A549 viability inactive.
`COc1ccc(C2c3c(-c4ccccc4O)n[nH]c3C(=O)N2Cc2ccco2)cc1` (stereo not drawn) gave IDH1 R132H inh inconclusive, Nrf2 activator inactive, Nrf2 inh inactive, ELG1 DNA repair inconclusive, A549 viability inactive, IDH1 autofl inactive, IDH1 WT inactive and mIDH1 confirm 31.6µM.
COc1cc(-c2nc(C(N)=O)c3c(n2)n(-c2cccc(C)c2)c(=O)n3C)cc(OC)c1OC was read as IDH1 R132H inh inactive, Nrf2 activator inactive and A549 viability inactive.
Screening Cc1ccc(C2=NN=C(NC(=O)CSc3nncn3C)SC2)cc1 returned IDH1 R132H inh 32µM, Nrf2 activator inactive, Nrf2 inh inactive, ELG1 DNA repair inconclusive, A549 viability inactive, IDH1 autofl inactive, IDH1 WT inactive and mIDH1 confirm 45µM.
`COCc1ccc(CN2CCC(n3nccc3NC(=O)CCOc3ccccc3)CC2)o1` gave IDH1 R132H inh inactive, Nrf2 activator inactive, Nrf2 inh inactive, ELG1 DNA repair inconclusive and A549 viability inactive.
`O=S(=O)(c1ccc(NC(=S)NN=Cc2ccccc2O)cc1)N1CCCCC1` gave IDH1 R132H inh 46.5µM, Nrf2 activator inactive, Nrf2 inh inconclusive, A549 viability inconclusive, IDH1 autofl inactive, IDH1 WT inactive and mIDH1 confirm 22.4µM.
`CC(=C/C(=O)O)/C=C/c1ccco1` gave IDH1 R132H inh inactive, Nrf2 activator inconclusive, Nrf2 inh inactive, ELG1 DNA repair inconclusive and A549 viability inactive.
COc1cc2cc(-c3ccc(O)cc3O)nc(C)c2cc1OC was read as IDH1 R132H inh inconclusive, Nrf2 activator inactive, Nrf2 inh inconclusive, ELG1 DNA repair inactive, A549 viability inactive, IDH1 autofl inactive, IDH1 WT inactive and mIDH1 confirm 28.2µM.
Cc1ccc(N2C(S)=C(C#N)C(=O)NC2c2cccs2)cc1 (stereo not drawn) was read as IDH1 R132H inh 52.1µM, Nrf2 activator inactive, Nrf2 inh inactive, ELG1 DNA repair inactive, A549 viability inactive, IDH1 autofl inactive, IDH1 WT inactive and mIDH1 confirm inconclusive.
Cc1nc(-c2ccc(C)c(S(=O)(=O)N3CCC(C(=O)NCc4ccc(F)cc4)CC3)c2)no1 was read as IDH1 R132H inh inactive, Nrf2 activator inactive and A549 viability inactive.
CC(=O)Oc1ccc(C(=O)Nc2cccc(C(=O)c3ccc(C)c(C)c3)c2)cc1 was read as IDH1 R132H inh inconclusive, Nrf2 activator inactive, Nrf2 inh inconclusive, ELG1 DNA repair inactive, A549 viability inactive, IDH1 autofl inactive, IDH1 WT inactive and mIDH1 confirm 10µM.
Screening O=C(Nc1ccc(NC(=S)NC(=O)c2ccco2)cc1)c1ccccc1 returned IDH1 R132H inh inactive, Nrf2 activator inactive, Nrf2 inh inactive, ELG1 DNA repair inconclusive and A549 viability inactive.
COc1cc(CNc2ncn[nH]2)ccc1OCc1cccc(C)c1 was read as IDH1 R132H inh inactive, Nrf2 activator inactive, Nrf2 inh inconclusive, ELG1 DNA repair inconclusive and A549 viability inactive.
`COc1ccc(-c2cc3nc(C4CCN(C(=O)OC(C)(C)C)CC4)c(C(=O)O)cn3n2)cc1` gave IDH1 R132H inh 21µM, Nrf2 activator inactive, Nrf2 inh inconclusive, ELG1 DNA repair inconclusive, A549 viability inactive, IDH1 autofl inactive, IDH1 WT 79µM and mIDH1 confirm 16µM.
CC(=O)c1ccc(OCc2nnn(CC(=O)O)c2-c2ccccc2)cc1 was read as Nrf2 activator inactive[9.22 µM].
`Cc1ccc(-n2c(=S)sc3c(=O)n(-c4ccc(F)cc4)c(SCC(=O)O)nc32)cc1C` gave IDH1 R132H inh inconclusive, Nrf2 activator inactive, Nrf2 inh inactive, ELG1 DNA repair inactive, A549 viability inactive, IDH1 autofl inactive, IDH1 WT inactive and mIDH1 confirm 13µM.
`CC(=O)C1=C(c2ccc(Cl)c(Cl)c2)N(C(C)=O)n2c(C)nnc2S1` gave IDH1 R132H inh 45µM, Nrf2 activator inactive, A549 viability inactive, IDH1 autofl inactive, IDH1 WT inactive and mIDH1 confirm 40µM.
Screening Cc1ccc(C(=O)NC(C)c2ccc(F)cc2)cc1 (stereo not drawn) returned IDH1 R132H inh inactive, Nrf2 activator inactive, Nrf2 inh inactive, ELG1 DNA repair inactive and A549 viability inactive.
`Cn1c(=O)n(C)c2cc(NC(=O)COc3ccc(F)cc3F)ccc21` gave IDH1 R132H inh inactive, Nrf2 activator inactive[9.22 µM], Nrf2 inh inconclusive, ELG1 DNA repair inactive and A549 viability inactive.
`CCOC(=O)c1cnc2ccc(C)cc2c1NCCc1ccc(OC)c(OC)c1` gave IDH1 R132H inh inactive, Nrf2 activator inactive, Nrf2 inh inactive and A549 viability inactive.

High-throughput results from PubChem.
